# Results taken from the supplement of paper PMC8728848.
# The entries come from a sample that favours the strongest signals as a whole.
# B1: his-Lectin-24A (Drosophila melanogaster) (protein)
# chain: MFRLSVLVLNLLLVSHEFSAGTAKIEIQPLPALCNGYCFPTLKPVMEYVAIHQDKWNTCTEILANEARKDQIQLNIQLDALKADVSNIKASQLSKDEKLDRMEREQFAMHESLETINRYLTVKLDRTKLQLEAIKNTMDYMKAQMDGYFSAINGVQCLQPGFEKIGDRYFYIEEDVELNWLDAQAKCRRMGGHLASIKTKQEFDAIVEKLDDSKSYFLGVNENTKTGDFVSAASGKSCLYHEWGPGEPHHNNDQERCVSILRKLMHVGNCTYEKRFICQYGI
# Assays:
# Assay in all cases: glycan array binding signal (z-score within array); higher = stronger binding
# Conditions in all cases: glycan notation: IUPAC condensed, linker removed
# [1] = target: Gal(b1-4)GlcNAc(b1-6)[Gal(b1-4)GlcNAc(b1-3)]GalNAc
# Outline: (§1)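 Glycan array data came from 3228 arrays in the Consortium for Functional Glycomics database, and only arrays with an available protein sequence were kept. Glycan names were put into IUPAC-condensed notation, and columns mapping to the same glycan were averaged. The binding signal is a within-array Z-score, averaged across arrays of one protein sequence run at different concentrations or buffers and across linkers. A negative Z-score can be read as non-binding.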
# [2] = target: Gal3S(b1-4)[Fuc(a1-3)]GlcNAc6S
# Outline: as §1
# [3] = target: GalNAc3S(b1-4)GlcNAc3S
# Outline: as §1
# [4] = target: GalNAc4S6S(b1-4)GlcNAc
# Outline: as §1
# [5] = target: Glc(a1-4)Glc
# Outline: as §1
# [6] = target: GlcA(b1-3)Gal
# Outline: as §1
# [7] = target: GlcNAc(a1-4)Gal(b1-4)GlcNAc(b1-3)Gal(b1-4)Glc
# Outline: as §1
# [8] = target: GlcNAc(b1-2)[GlcNAc(b1-4)]Man(a1-3)[GlcNAc(b1-4)][GlcNAc(b1-2)[GlcNAc(b1-6)]Man(a1-6)]Man(b1-4)GlcNAc(b1-4)[Fuc(a1-6)]GlcNAc
# Outline: as §1
# [9] = target: GlcNAc(b1-2)[GlcNAc(b1-6)]Man(a1-6)[GlcNAc(b1-2)Man(a1-3)]Man(b1-4)GlcNAc(b1-4)[Fuc(a1-6)]GlcNAc
# Outline: as §1
# [10] = target: GlcNAc(b1-3)Gal(b1-4)GlcNAc(b1-3)Gal(b1-4)GlcNAc(b1-3)Gal(b1-4)GlcNAc(b1-3)Gal(b1-4)GlcNAc(b1-2)Man(a1-3)[GlcNAc(b1-3)Gal(b1-4)GlcNAc(b1-3)Gal(b1-4)GlcNAc(b1-3)Gal(b1-4)GlcNAc(b1-3)Gal(b1-4)GlcNAc(b1-2)Man(a1-6)]Man(b1-4)GlcNAc(b1-4)GlcNAc
# Outline: as §1
# [11] = target: GlcNAc(b1-6)Gal(b1-4)GlcNAc
# Outline: as §1
# [12] = target: Kdn(a2-3)Gal(b1-3)GalNAc
# Outline: as §1
# [13] = target: MurNAc(b1-4)GlcNAc
# Outline: as §1
# [14] = target: Neu5Ac(a2-3)Gal(b1-3)[GlcNAc(b1-6)]GalNAc
# Outline: as §1
# [15] = target: Neu5Ac(a2-3)Gal(b1-4)GlcNAc(b1-2)[Neu5Ac(a2-3)Gal(b1-4)GlcNAc(b1-4)]Man(a1-3)[GlcNAc(b1-4)][Neu5Ac(a2-3)Gal(b1-4)GlcNAc(b1-2)[Neu5Ac(a2-3)Gal(b1-4)GlcNAc(b1-6)]Man(a1-6)]Man(b1-4)GlcNAc(b1-4)GlcNAc
# Outline: as §1
# [16] = target: Neu5Ac(a2-3)Gal(b1-4)GlcNAc(b1-2)[Neu5Ac(a2-3)Gal(b1-4)GlcNAc(b1-6)]Man(a1-6)[Neu5Ac(a2-3)Gal(b1-4)GlcNAc(b1-2)Man(a1-3)][GlcNAc(b1-4)]Man(b1-4)GlcNAc(b1-4)GlcNAc
# Outline: as §1
# [17] = target: Neu5Ac(a2-6)Gal(b1-4)GlcNAc(b1-2)Man
# Outline: as §1
# [18] = target: Neu5Ac(a2-6)Gal(b1-4)GlcNAc(b1-2)Man(a1-3)[GlcNAc(b1-4)][Neu5Ac(a2-6)Gal(b1-4)GlcNAc(b1-2)Man(a1-6)]Man(b1-4)GlcNAc(b1-4)GlcNAc
# Outline: as §1
# [19] = target: Neu5Ac(a2-6)Gal(b1-4)GlcNAc(b1-2)Man(a1-3)[Man(a1-6)]Man(b1-4)GlcNAc(b1-4)GlcNAc
# Outline: as §1
# [20] = target: Neu5Ac(a2-6)Gal(b1-4)GlcNAc(b1-2)Man(a1-3)[Neu5Ac(a2-6)Gal(b1-4)GlcNAc(b1-2)Man(a1-6)]Man(b1-4)GlcNAc(b1-4)GlcNAc
# Outline: as §1
# [21] = target: Neu5Ac(a2-6)Gal(b1-4)GlcNAc(b1-2)Man(a1-6)Man(b1-4)GlcNAc(b1-4)GlcNAc
# Outline: as §1
# [22] = target: Neu5Ac(a2-6)Gal(b1-4)GlcNAc(b1-2)Man(a1-6)[Man(a1-3)]Man(b1-4)GlcNAc(b1-4)GlcNAc
# Outline: as §1
# [23] = target: Neu5Ac(a2-6)Gal(b1-4)GlcNAc(b1-3)Gal(b1-4)GlcNAc(b1-3)[Neu5Ac(a2-6)Gal(b1-4)GlcNAc(b1-3)Gal(b1-4)GlcNAc(b1-6)]GalNAc
# Outline: as §1
# [24] = target: Neu5Ac(a2-8)Neu5Ac(a2-3)Gal(b1-3)GalNAc(b1-4)[Neu5Ac(a2-3)]Gal(b1-4)Glc
# Outline: as §1
binder,measurement,setting,value
B1,glycan array binding signal (z-score),[1],0.403
same,glycan array binding signal (z-score),[2],0.382
same,glycan array binding signal (z-score),[3],3.3
same,glycan array binding signal (z-score),[4],6.71
same,glycan array binding signal (z-score),[5],-0.592
same,glycan array binding signal (z-score),[6],0.317
same,glycan array binding signal (z-score),[7],2.7
same,glycan array binding signal (z-score),[8],2.05
same,glycan array binding signal (z-score),[9],1.69
same,glycan array binding signal (z-score),[10],0.615
same,glycan array binding signal (z-score),[11],0.608
same,glycan array binding signal (z-score),[12],0.552
same,glycan array binding signal (z-score),[13],-0.281
same,glycan array binding signal (z-score),[14],-0.036
same,glycan array binding signal (z-score),[15],2.26
same,glycan array binding signal (z-score),[16],-0.362
same,glycan array binding signal (z-score),[17],-0.44
same,glycan array binding signal (z-score),[18],-1.2
same,glycan array binding signal (z-score),[19],-0.737
same,glycan array binding signal (z-score),[20],0.078
same,glycan array binding signal (z-score),[21],1.27
same,glycan array binding signal (z-score),[22],1.07
same,glycan array binding signal (z-score),[23],0.118
same,glycan array binding signal (z-score),[24],2.87
